Test results reported in PubChem BioAssay (Tox21).
Inconclusive results are not listed. Calls of active or inactive are those of the source. Unless noted, calls follow the shape of the dose curve; as a rule, active = well fitted curve in the direction sought with a large enough effect in the repeat runs; inconclusive = weak or mixed curves; inactive = no such curve, though single readings can be large; an effect the other way counts as inactive or inconclusive.

Tests used:
[1] = qHTS assay to identify aromatase inhibitors - cell viability counter screen (AID 743084);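 also: cells stimulated with testosterone during compound exposure; nearly all actives have a fitted effect of over 55% in size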
[2] = target: Aryl hydrocarbon receptor (Homo sapiens) (UniProt P35869); assay: qHTS assay to identify small molecule that activate the aryl hydrocarbon receptor (AhR) signaling pathway (AID 743085);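 also: HG2L7.5c1 human HepG2 liver cells with stably integrated DRE-driven firefly reporter; series mostly up to about 70 µM; nearly all actives have a fitted effect of over 15% in size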
Chain of Aryl hydrocarbon receptor (Homo sapiens) (P35869 whole entry, looked up): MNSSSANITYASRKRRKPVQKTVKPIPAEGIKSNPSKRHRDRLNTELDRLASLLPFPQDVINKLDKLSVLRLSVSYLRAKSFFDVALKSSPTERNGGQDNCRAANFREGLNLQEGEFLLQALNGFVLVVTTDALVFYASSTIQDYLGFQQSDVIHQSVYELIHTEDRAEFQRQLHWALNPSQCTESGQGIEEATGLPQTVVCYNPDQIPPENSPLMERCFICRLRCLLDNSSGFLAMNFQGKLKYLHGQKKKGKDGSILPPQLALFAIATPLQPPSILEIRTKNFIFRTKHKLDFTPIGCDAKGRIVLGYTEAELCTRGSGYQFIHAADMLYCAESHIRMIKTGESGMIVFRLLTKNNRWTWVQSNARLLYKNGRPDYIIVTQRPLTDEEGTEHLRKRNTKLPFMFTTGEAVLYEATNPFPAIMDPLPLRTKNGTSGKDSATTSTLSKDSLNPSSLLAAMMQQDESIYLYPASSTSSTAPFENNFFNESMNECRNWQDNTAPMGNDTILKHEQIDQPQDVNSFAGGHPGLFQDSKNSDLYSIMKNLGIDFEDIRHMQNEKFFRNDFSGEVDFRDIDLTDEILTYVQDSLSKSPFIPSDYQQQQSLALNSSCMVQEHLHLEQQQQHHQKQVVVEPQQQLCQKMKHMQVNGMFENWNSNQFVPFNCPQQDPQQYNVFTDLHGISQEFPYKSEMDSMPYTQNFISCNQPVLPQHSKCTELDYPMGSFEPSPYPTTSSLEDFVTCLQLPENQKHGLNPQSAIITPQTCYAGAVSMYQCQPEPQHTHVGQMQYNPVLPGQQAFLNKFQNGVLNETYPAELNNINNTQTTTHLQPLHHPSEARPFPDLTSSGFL
Summary of the method: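 AhR agonist activity is inferred from enhanced light output of a DRE-controlled firefly luciferase reporter in HepG2 cells, measured with ONE-Glo following 24 h treatment at 37C.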

[3] = qHTS assay to identify small molecule that activate the aryl hydrocarbon receptor (AhR) signaling pathway - cell viability counter screen (AID 743086);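 also: HepG2 liver cells carrying the AhR DRE luciferase reporter; series mostly up to about 70 µM; nearly all actives have a fitted effect of over 45% in size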
Summary of the method: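 HepG2-AhR-luc (HG2L7.5c1) cells, 4000/well, treated 24 h at 37 C with compound; viability measured as CellTiter-Fluor fluorescence after 30 min in the same wells as the luciferase read.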

[4] = target: Peroxisome proliferator-activated receptor gamma (Homo sapiens) (UniProt P37231); assay: qHTS assay to identify small molecule agonists of the peroxisome proliferator-activated receptor gamma (PPARg) signaling pathway (AID 743094; active = well fitted activation curve with a large enough effect in the signal ratio in the repeat runs, not every such curve was filed as active; the % refers to the signal ratio)
Chain of Peroxisome proliferator-activated receptor gamma (Homo sapiens) (P37231 whole entry, looked up): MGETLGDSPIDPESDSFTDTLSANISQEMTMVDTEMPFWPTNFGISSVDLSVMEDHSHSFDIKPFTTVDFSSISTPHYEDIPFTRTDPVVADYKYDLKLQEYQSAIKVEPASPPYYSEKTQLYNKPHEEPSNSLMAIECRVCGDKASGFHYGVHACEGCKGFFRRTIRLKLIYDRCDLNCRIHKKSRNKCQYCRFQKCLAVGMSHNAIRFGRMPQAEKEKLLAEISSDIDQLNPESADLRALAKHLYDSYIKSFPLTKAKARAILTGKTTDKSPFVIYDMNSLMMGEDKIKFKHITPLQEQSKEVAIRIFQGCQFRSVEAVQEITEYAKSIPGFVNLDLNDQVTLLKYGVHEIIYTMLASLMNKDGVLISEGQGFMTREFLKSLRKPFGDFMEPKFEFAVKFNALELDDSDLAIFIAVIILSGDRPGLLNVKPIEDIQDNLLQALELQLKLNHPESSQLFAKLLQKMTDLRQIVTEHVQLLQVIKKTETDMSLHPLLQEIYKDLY
Summary of the method: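 HEK293H PPARg-bla cells, 5 h settle at 37C/5% CO2; compound (DMSO) 17 h, 37C; B/G FRET substrate 1 h RT; fluorescence intensity read-out. qHTS format.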

[5] = qHTS assay to identify small molecule antagonists of the peroxisome proliferator-activated receptor gamma (PPARg) signaling pathway - cell viability counter screen (AID 743194); also: nearly all actives have a fitted effect of over 55% in size
Summary of the method: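 Cytotoxicity counter screen in PPARg-bla HEK293H cells, same wells as reporter assay. Compounds plus 50 nM rosiglitazone (final) for 17 h at 37 C, then viability read by CellTiter-Glo luminescence.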

[6] = qHTS assay for small molecule agonists of the antioxidant response element (ARE) signaling pathway (AID 743202; active = well fitted activation curve with a large enough effect in the signal ratio in the repeat runs, not every such curve was filed as active; the % refers to the signal ratio; also: potency is read from the fitted curve at half-maximal effect)
Summary of the method: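 HepG2 ARE-bla cells; 16 h treatment at 37 C; FRET-based beta-lactamase fluorescence read after 2 h substrate incubation at room temperature.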

[7] = qHTS assay for small molecule agonists of the antioxidant response element (ARE) signaling pathway - cell viability counter screen (AID 743203; calls by dose curve; also: nearly all actives have a fitted effect of over 55% in size)
Summary of the method: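 Luminescence read-out (CellTiter-Glo, 30 min at room temperature) measured cell viability in the same wells as the ARE beta-lactamase reporter. HepG2 ARE-bla cells were treated with compounds for 16 hrs at 37C/5% CO2.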

[8] = qHTS assay for small molecule activators of the heat shock response signaling pathway - cell viability counter screen (AID 743209); also: nearly all actives have a fitted effect of over 50% in size
Summary of the method: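 HSE-bla HeLa; 1500 cells/well; overnight 37 C, 5% CO2; compound 5 h 37 C; LiveBLAzer B/G substrate 2.5 h RT; CellTiter-Glo 30 min RT; luminescence.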

[9] = qHTS assay for small molecule activators of the heat shock response signaling pathway (AID 743210; active = well fitted activation curve with a large enough effect in the signal ratio in the repeat runs, with a control signal flat, not every such curve was filed as active; the % refers to the signal ratio;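 also: HeLa cells with beta-lactamase reporter driven by heat shock elements; series mostly up to about 63 µM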)
Summary of the method: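 Following overnight attachment, HSE-bla HeLa cells received test compounds for 5 h at 37 C; beta-lactamase activity was then detected via FRET substrate fluorescence.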

Measured: Potency

O=S(=O)(O)c1ccc(Cl)cc1
inactive: all assays above

CCN(CC)CC
inactive: all assays above

C=COCCCCO
not listed: [6]
inactive: all other assays above

CC/C=C/CCCCCCCCCCOC(C)=O
not listed: [5]
inactive: all other assays above

CC1(C)CC(N)CC(C)(C)N1
not listed: [7]
inactive: all other assays above

CC1=C(O)C(=O)CO1
not listed: [6] | [9]
inactive: all other assays above

COC(C)(C)CC(C)=O
not listed: [7]
inactive: all other assays above

C=CCCCCCCCCOC(C)=O
inactive: all assays above

Cc1cc(O)c(Cl)cc1C
inactive: all assays above

N=C(N)S(=O)O
not listed: [7]
inactive: all other assays above

NC[C@H]1O[C@H](O[C@H]2[C@H](O)[C@@H](O[C@H]3O[C@H](CO)[C@@H](O)[C@H](N)[C@H]3O)[C@H](N)C[C@@H]2N)[C@H](N)[C@@H](O)[C@@H]1O
not listed: [7] | [9]
inactive: all other assays above

O=c1[nH]c(=O)c2cn[nH]c2[nH]1
inactive: all assays above

c1coc(Cn2cccc2)c1
not listed: [6] | [7] | [9]
inactive: all other assays above

Cc1ccc(OC(=O)CC(C)C)cc1
inactive: all assays above

C=CCON/C(CCC)=C1\C(=O)CC(C)(C)C(C(=O)OC)=C1O
not listed: [7] | [9]
inactive: all other assays above

C/C(Cl)=C/CCl
active: [6] 31.2 µM
inactive: all other assays above

NS(=O)(=O)c1cc2c(cc1C(F)(F)F)NCNS2(=O)=O
not listed: [6]
inactive: all other assays above

CCCCN(CCCC)CCCCCCN(CCCC)CCCC
inactive: all assays above

Nc1ccc(C(=O)NCC(=O)O)cc1
inactive: all assays above

O=C(O)CCCCCCCCCC(=O)O
not listed: [7]
inactive: all other assays above

COc1cnc(NS(=O)(=O)c2ccc(N)cc2)nc1
not listed: [8]
inactive: all other assays above

CN(C)CCc1c[nH]c2ccc(CS(=O)(=O)N3CCCC3)cc12
inactive: all assays above

CCCCCC(=O)CC
inactive: all assays above

CCOCCOCCOC(C)=O
not listed: [7]
inactive: all other assays above

C=CCOC(=O)CCCCCCCC
inactive: all assays above
